Compounds with a hit are over-represented: about 5.8% of the library has one in this group of screens.
TRPV1 PAM – potentiators of human vanilloid receptor 1 (TRPV1); TRPV1-expressing cells, Fluo-8 calcium influx, capsaicin EC20 potentiation; potentiation, % at 8.33 µM; 320,000 tested, 0.02% active; AID 540277; in the data active = potentiation above about 80%; inconclusive = between about 30% and that limit
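TRPV1-expressing cells were cultured overnight at 35.5C and loaded with Fluo-8 calcium dye for 40 to 90 min at room temperature. After a 10 s baseline, compound was added and calcium influx was read kinetically for 3 min (ex 480/em 520 nm).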
VP16 counter – Gal4-VP16 reporter inhibition counter-screen | Drosophila S2 Gal4-VP16 UAS-luciferase, luminescence, 20 h | Potency, µM (titrated, usually from 53.6 µM), usual class: inhibitors | 310,000 tested, 3.5% active;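 note: Gal4-VP16 expression switched on by copper sulfate through the metallothionein promoter; nearly all actives have a fitted effect of over 50% in size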
RORg inh – blocks mouse ROR gamma transcriptional activity. Potency, µM (series often up to 53.6 µM), actives largely listed as inhibitors. Drosophila S2 Gal4-RORgamma UAS-luciferase reporter, 20 h. 310,000 tested, 5.4% active; note: nearly all actives have a fitted effect of over 60% in size
Target sequence (P51450 whole entry, looked up, the tested form may be a part): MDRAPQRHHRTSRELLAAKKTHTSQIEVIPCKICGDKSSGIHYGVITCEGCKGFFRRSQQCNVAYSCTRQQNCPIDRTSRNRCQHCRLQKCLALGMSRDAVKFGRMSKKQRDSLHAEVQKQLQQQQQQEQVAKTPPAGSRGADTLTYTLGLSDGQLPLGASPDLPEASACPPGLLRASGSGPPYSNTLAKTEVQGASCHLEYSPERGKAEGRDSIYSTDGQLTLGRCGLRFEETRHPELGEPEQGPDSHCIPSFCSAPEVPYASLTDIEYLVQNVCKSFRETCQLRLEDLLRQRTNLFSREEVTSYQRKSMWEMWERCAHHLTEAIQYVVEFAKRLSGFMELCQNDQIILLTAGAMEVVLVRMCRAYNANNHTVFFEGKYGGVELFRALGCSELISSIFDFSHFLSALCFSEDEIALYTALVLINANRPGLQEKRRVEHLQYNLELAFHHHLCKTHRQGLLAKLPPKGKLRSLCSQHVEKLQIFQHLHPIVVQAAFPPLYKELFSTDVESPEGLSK
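Luminescence from a UAS-regulated Photinus luciferase reporter in stably transfected Drosophila Schneider cells is measured; decreased signal marks ROR gamma inhibition. Fusion expression is induced by 700 uM copper sulfate for 20 hr.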
uPA surface inh – blocks generation of uPA at the cell surface; AID 540303; cell surface uPA generation assay, qHTS; 330,000 tested, 0.31% active; Potency, µM (titrated, usually from 38.3 µM), actives largely listed as inhibitors; active = well fitted inhibition curve with a large enough effect; inconclusive = small, poorly fitted or top-dose-only effect; inactive = no such curve, though single readings can be large or run the other way; tested in mouse RAW 264.7 cells; note: nearly all actives have a fitted effect of over 55% in size
TRPV1 agonist – agonists of human vanilloid receptor 1 (TRPV1); Q8NER1; TRPV1-expressing cells, Fluo-8 calcium influx, agonist mode; activation, % at 8.33 µM; 320,000 tested, 0.19% active; AID 540275; in the data active = activation above about 80%; inconclusive = between about 30% and that limit
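Fluo-8 calcium influx in TRPV1-expressing cells, kinetic read (ex 480/em 520 nm). Compound added and read 3 min for agonist activity, followed by capsaicin at EC20 final and 2 min further read for enhancement.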
Large screens that a line does not name were inactive. Unless noted, calls come from the whole dose curve; as a rule, active = well fitted curve in the direction sought with a large enough effect; inconclusive = small, poorly fitted or top-dose-only effect, or another doubt; inactive = no such curve, though single readings can be large; an effect the other way counts as inactive or inconclusive.

CCc1ccc(CN(C)C(=O)CCc2nc3ccccc3n(-c3ccc(OC)cc3)c2=O)cc1	VP16 counter inconclusive
Cc1cc(Br)cnc1NC(=S)Nc1ccc(F)cc1F	VP16 counter inconclusive, RORg inh 6.31µM
Cc1ccc(NC(=S)N2CCC(C(=O)c3ccc(F)cc3)CC2)cc1C	none (no result: TRPV1 PAM, VP16 counter, RORg inh, TRPV1 agonist)
O=[N+]([O-])c1cc(C(F)(F)F)ccc1N1CCN(CCO)CC1	none
O=C(CCC(=O)Nc1cc(C(F)(F)F)ccc1Cl)N/N=C\c1cc([N+](=O)[O-])ccc1O	TRPV1 PAM inconclusive, VP16 counter 8.9µM, RORg inh 2.5µM
Cc1cccc(S(=O)Cc2ccc(C(=O)N3CCN(C(=O)c4ccco4)CC3)o2)c1 (stereo unspecified)	none
CC(CCc1ccccc1)NC(=O)c1ccc(NC(=O)c2cccc(Br)c2)cc1 (stereo unspecified)	none
CC(=O)OC[C@@H]1O[C@H](C/C=N\OC[C@@H](O)COCc2ccco2)C=C[C@@H]1OC(C)=O	none (no result: TRPV1 PAM, uPA surface inh, TRPV1 agonist)
O=C(N/N=C/c1cc(Cl)ccc1O)c1cccnc1	VP16 counter 0.71µM, RORg inh 1.1µM
NC(=O)CSc1nnc(COc2ccccc2)n1C1CCCCC1	none
O=C(Cn1cnc2c(NCc3ccccc3)ncnc21)NCCCN1CCCC1=O	none (no result: TRPV1 PAM, VP16 counter, RORg inh, TRPV1 agonist)
O=C(/C=C/c1cccc([N+](=O)[O-])c1)NC(=S)Nc1ccc(CN2CCOCC2)cc1	VP16 counter inconclusive, RORg inh 13µM, uPA surface inh inconclusive
COc1cc(OC)cc(C(=O)Nc2sc3c(c2C(N)=O)CCC3)c1	none
Cc1ccc(OCC(=O)Nc2ccncc2)cc1	VP16 counter inconclusive, RORg inh inconclusive, TRPV1 agonist inconclusive
Cc1ccccc1C(=O)NNc1ncnc2c1cnn2C	RORg inh inconclusive
Cc1nc(SCC(=O)NCC2CCCO2)c2c3c(sc2n1)CCCC3 (stereo unspecified)	VP16 counter 13µM, RORg inh 3.5µM
Cc1c(Br)c(=O)oc2c(Br)c(O)c(O)cc12	RORg inh 5µM
CCn1c2ccccc2c2cc(/C=N/NC(=O)c3ccc(O)cc3)ccc21	TRPV1 agonist inconclusive
COc1cnc(-c2ccccn2)nc1Sc1cccc(Cl)c1	VP16 counter 8.9µM, RORg inh 2µM
O=C(NN=Cc1cccc2ccccc12)C(=O)NN=Cc1cccc2ccccc12	none (no result: TRPV1 PAM, VP16 counter, RORg inh, TRPV1 agonist)
COc1ccc2[nH]c(C)c(CCN(Cc3cccs3)C(=S)Nc3ccc(F)cc3)c2c1	uPA surface inh inconclusive
Cc1ccccc1-n1c(=S)[nH]c2nc3c(cc2c1=O)CCCC3	VP16 counter 4.5µM, RORg inh 1.3µM
O=C(c1cc(-c2ccc(Cl)cc2Cl)on1)N1CCCCCC1	VP16 counter inconclusive, RORg inh 8.9µM, TRPV1 agonist inconclusive
O=C(CSc1nnc(-c2cccc(F)c2)o1)Nc1nncs1	VP16 counter inconclusive, RORg inh 13µM
S=C(NCc1ccco1)Nc1ccc(Cl)c(Cl)c1	VP16 counter 16µM, RORg inh 13µM, TRPV1 agonist inconclusive
S=C(Nc1ccc(Nc2ccccc2)cc1)NC1CCCCCC1	VP16 counter inconclusive, RORg inh 1.26µM
COc1ccc(CC(=O)NNc2ncnc3c2cnn3-c2ccc(C)cc2)cc1OC	VP16 counter inconclusive, RORg inh 6.31µM
CSc1cc(-c2ccc(Cl)cc2)c(C(=O)NN)s1	VP16 counter inconclusive, RORg inh 11µM (no result: TRPV1 PAM, uPA surface inh, TRPV1 agonist)
CCOc1ccc(C(=O)N/N=C/c2cc(Cl)ccc2[N+](=O)[O-])cc1	VP16 counter 5.6µM, RORg inh inconclusive
O=C(/C=C/NNC(=O)c1ccc(Cl)cc1)c1ccccc1	VP16 counter inconclusive, RORg inh 11µM, uPA surface inh inconclusive
CC1(C)CC(=O)C(C=NCc2ccccn2)=C(O)C1	VP16 counter 15.8µM, RORg inh 7.08µM
Nc1ncnc(Sc2ccccc2)c1[N+](=O)[O-]	VP16 counter inconclusive, RORg inh 10µM
Cc1ccc(OCCNS(=O)(=O)c2ccc(N3CCCC3=O)cc2)cc1C	VP16 counter 13µM
O=C(c1cc(COc2cccc3cnccc23)on1)N1CCCC(CCCO)C1 (stereo unspecified)	VP16 counter 2.8µM, RORg inh inconclusive
COc1ccc(N(C(=O)Cc2cccs2)C(C(=O)NC2CCCC2)c2ccncc2)cc1OC (stereo unspecified)	none
CC1CC(C)CN(S(=O)(=O)c2ccc(C(=O)Nc3nnc(C4CC4)o3)cc2)C1 (stereo unspecified)	VP16 counter 0.63µM, RORg inh 0.56µM
COc1ccc(-c2n[nH]c(C)c2-c2cnn(-c3ccccc3)c2)c(O)c1	VP16 counter inconclusive
